Publication PMC5540273 (PLoS ONE, 2017)

These compounds were tested on PRKCQ. Conditions: concentration: 1 μM,replicates: in singlicate; n = 1.
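Note: KINOMEscan kinase panel screen.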

SMILES	%Inh
CNC(=O)c1ccccc1Sc1ccc2c(/C=C/c3ccccn3)n[nH]c2c1	3%
O=C(NCCNc1ccnc(NCc2ccc(F)cc2)n1)c1cc2ccccc2s1 [GSK1379944]	39%
CN(C)CCOc1ccc(-c2cc(-c3c[nH]nc3-c3ccccn3)ccn2)cc1 [GW835314]	100%
Cc1cc(C(=O)Nc2ccc(Oc3ccc4nc(NC(=O)C5CC5)cn4n3)cc2)nn1-c1ccccc1	0%
Cc1ccc(-n2nc(C(C)(C)C)cc2NC(=O)Nc2ccc(OCCN3CCOCC3)c3ccccc23)cc1 [GW839464]	0%
CCN(CC)CCCCNc1ncc2cc(-c3c(Cl)cccc3Cl)c(NC(=O)NC(C)(C)C)nc2n1	0%
CCN(CC)CCOc1ccc(Nc2ncc3cc(-c4c(Cl)cccc4Cl)c(=O)n(C)c3n2)cc1 [SB-601273]	27%
Cc1cc2cn[nH]c2cc1-c1cccc2c(N)c(C(N)=O)nnc12	21%
CC(C)Nc1cc(-c2ccc3c(N)n[nH]c3c2)nc(N)n1 [GSK2221681]	12%
C[C@@H](Oc1cc(-c2cnn(C3CCNCC3)c2)cnc1N)c1c(Cl)ccc(F)c1Cl	26%
Cl.Cl.Nc1nc(-c2ccc3c(N)n[nH]c3c2)cc(N2CCCC(NC(=O)c3ccccc3)C2)n1 (stereo not drawn) [GSK2286775]	18%
CC(C)N1C(=O)Cc2cc(Nc3ncc(C(F)(F)F)c(NCc4cccc(S(C)(=O)=O)c4)n3)ccc21	9%
